{
  "source": "the supplement of paper PMC6555819",
  "data": [
    {"test_system": "VDR:RXRa (NR concentration 270 nM, RXRa partner concentration 90 nM)", "assay": "PBM binding z-score (relative to random genomic background probes); higher = stronger binding; sequences stand for … in GC…GCGATTGACAGCGTAGAATGAAGG", "description": "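Protein-binding microarray (Agilent 4x180K custom design, double-stranded 60-nt probes: 5' GC cap, 34-nt variable region, 24-nt constant primer region; full probe sequence given). Purified or IVT nuclear receptor:RXRα heterodimers (3:1 NR:RXRα, mostly 270:90 nM) or homodimers were incubated for 1 h in PBS with 2% milk and no ligand, then detected with Alexa488 antibodies. Fluorescence from o1-orientation probes (~5 replicates averaged) was converted to z-scores against 500 random hg19 background probes. Variable regions are seed direct-repeat (DR0–DR5) sites, all their single-nucleotide variants and half-site ablations.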", "values": [
      {"sequence": "CGACCAAGGTCAAGGTCAGTGAAAGAGACTCGAA", "PBM binding z-score": 4.82},
      {"sequence": "TCTATTAGTTGATTAGGGCCACCGAAACAGCGGA", "PBM binding z-score": 0.782},
      {"sequence": "TAGCCTAGGTCATGCGTGCCAGTATAGTGTCGGC", "PBM binding z-score": 2.31},
      {"sequence": "CTAACTAGGTCAGAACAGGACAGTGAAGGATGAT", "PBM binding z-score": 0.705},
      {"sequence": "CCTCGGAGGACACAAGGTCAGAGCTGTCCGCTTT", "PBM binding z-score": 1.88},
      {"sequence": "ATCTCTAGGTAACCAAGTTTAGTGAATGCCGAAC", "PBM binding z-score": 1.55},
      {"sequence": "CAAACTAGGTCAAGGTTAAAGTCGGTTTGTGCCA", "PBM binding z-score": 3.2},
      {"sequence": "CGTCCAAAGTCAATGCTAGGTCAGTGAAAGCATT", "PBM binding z-score": 0.457},
      {"sequence": "ATCTCTAGGGAACAAGTTCAGTGAAAGAGAGGAC", "PBM binding z-score": 1.48},
      {"sequence": "CATACAGGGTGAGCTAGGCCAGAGTAGGGACGGC", "PBM binding z-score": -0.189},
      {"sequence": "TCTGCCAGGTCAACGATGGTCAGCTAATCTGCTA", "PBM binding z-score": 2.49},
      {"sequence": "CCTACTGGGCCATCAGGTCATTCATATCAACGTT", "PBM binding z-score": 1.67},
      {"sequence": "GTTAGTTGGTCAGTAAAAGGTCACACACCGGTCG", "PBM binding z-score": 4.28},
      {"sequence": "GCTATTAGTTGAAAGGGCGACCGAATGATTCTCG", "PBM binding z-score": -0.17},
      {"sequence": "CGACCAAGGTCAATGCTAGGTCAGTGAAAGCATT", "PBM binding z-score": 4.69},
      {"sequence": "ATATATAGGTTACATCCGGGTCATTCAGGCTATG", "PBM binding z-score": 4.58},
      {"sequence": "CCAGACAGGTGAGAAGGTAACTCATCCTCGATTA", "PBM binding z-score": 0.198},
      {"sequence": "TCATATAGGTAATACAGGTGAATGTCGGCATCTA", "PBM binding z-score": 1.3},
      {"sequence": "CGAACGAGCGCATGAGTTGATAGCAAATGCCGAT", "PBM binding z-score": -0.307},
      {"sequence": "AGAGCGAGGGCAATGAGTTGATAGCACGGGTGGC", "PBM binding z-score": 4.97},
      {"sequence": "ATCTCTAGGTAACGTTCAGTGAAAGATCGATAGA", "PBM binding z-score": 0.101},
      {"sequence": "CGAACTAGGTCACGGACAGTGAATCTCCGCACGC", "PBM binding z-score": 2.74},
      {"sequence": "CGGCCAAGGTCAGAGAGGTCAGTGAATGCCGAGT", "PBM binding z-score": 7.41},
      {"sequence": "AATACATGGTCATCGTAGGCCAGAGTACGCACAG", "PBM binding z-score": 0.347},
      {"sequence": "CCGACTGGGGCATAAGGTTACCACAAGCCAGCCC", "PBM binding z-score": 0.105},
      {"sequence": "AGAATGAGGTTATACGTAGATCAGGGAGGAAAGT", "PBM binding z-score": 1.33},
      {"sequence": "CAAACTATGTCACGAAAGGTCAAAGTCGAATGAC", "PBM binding z-score": 5.07},
      {"sequence": "ATCTCTAGGTAAAGTTCCGTGAAAGATCGATAGA", "PBM binding z-score": 0.335},
      {"sequence": "CGTCCAAGGTCAAAGGTCAGTGAAGAGATGACGG", "PBM binding z-score": 6.76},
      {"sequence": "TCTTCTAGATCAAAGGTTAAGAAAGCCGAAGCCT", "PBM binding z-score": 1.58},
      {"sequence": "CCTTGGAGGACAACAGGAGGTCAGAGCTGCCAGA", "PBM binding z-score": 1.99},
      {"sequence": "ATATGTAGGTTAAGGGTCATTCACGTTGGTTCGC", "PBM binding z-score": 4.75},
      {"sequence": "CGAACCAGGTCATTGACAGGACAGTGAATAGTAA", "PBM binding z-score": 2.85},
      {"sequence": "ATGGAAAGGTCGACGAGGTGAGTATACACCGTTT", "PBM binding z-score": 5.25},
      {"sequence": "ATCTCTAGGTAAGACTCAGTTCAGTGATGAACGC", "PBM binding z-score": 0.927},
      {"sequence": "ATACCAAGATGATCGTGAGGTCGTTGATACTAAC", "PBM binding z-score": 1.78},
      {"sequence": "ATAACGAGGGCAATGAGTTGATAGCACGGGTGGC", "PBM binding z-score": 4.89},
      {"sequence": "CGAACTAGGTCATCCAGGACAGTGATTACATTGA", "PBM binding z-score": 4.57},
      {"sequence": "GCAGACAGGTGAAACGCAGGTAACTCTGGGTGGC", "PBM binding z-score": -0.545},
      {"sequence": "AGAATGAGGTTAAGATCAGCGAAACAGAATACAT", "PBM binding z-score": 0.872}
    ]}
  ]
}
